Earlier results, collected in PubChem BioAssay AID977611.
Hit rate of the full screen: of about 3,900 compounds, about 3,900 (100%) were called active. No cut-off is given here; in the data, nearly all actives have Kd up to about 4200 µM. The set was probably picked from earlier hits. This is one part of the list. Where a SMILES comes first, the peptide text is derived from it. Non-standard residues stand in square brackets, D forms with d. Square brackets hold non-standard residues; d marks the D form. Residues, ends and D or L forms follow the SMILES beside them. Peptide text beside a SMILES is read from it. [ ]: non-standard residue; d: D form. Orn(CH(NH2)2) = NC(N)NCCC[C@H](N)C(=O)O; pGlu = O=C1CC[C@@H](C(=O)O)N1

Experiment: PubChem AID 977611
Conditions: PDB protein-ligand complexes, literature Kd

CC(C)C[C@H](NC(=O)[C@H](CCCNC(N)N)NC(=O)[C@H](CCCNC(N)N)NC(=O)[C@H](CCCCN)NC(=O)[C@H](C)NC(=O)[C@H](CO)NC(=O)CN)C(=O)N[C@@H](Cc1ccccc1)C(=O)NCC(=O)N[C@@H](CCC(=O)O)C(=O)O (H-GSAK[Orn(CH(NH2)2)][Orn(CH(NH2)2)]LFGE-OH)
Kd (protein: phospho-CDK2/cyclin A, PDB entry 1h28): 300 nM (active)

CC(=O)N[C@H](C(=O)N[C@@H](CCC(N)=O)C(=O)NCC(=O)N[C@@H](CO)C(=O)NCC(=O)N[C@@H](C)C(=O)N[C@@H](Cc1ccccc1)C(=O)NCC(=O)N[C@@H](CCCNC(N)N)C(N)=O)C(C)C (Ac-VQGSGAFG[Orn(CH(NH2)2)]-NH2)
Kd (protein: Fab fragment of the mAb 106.3, PDB entry 3e8u): 0.38 nM (active)

H-AAAFSFKKSFKLSGFSFK-OH
Kd (protein: Ca2+-Calmodulin, PDB entry 1iwq): 8.8 nM (active)

CC(=O)N[C@@H](CCCCN)C(=O)N[C@@H](CCCCN)C(=O)N[C@@H](CCCNC(N)N)C(=O)N[C@@H](Cc1ccc(O)cc1)C(=O)N[C@@H](CO)C(=O)N[C@@H](CCCNC(N)N)C(=O)N[C@@H](CCC(=O)O)C(=O)N[C@@H](Cc1ccccc1)C(=O)N[C@@H](CC(C)C)C(=O)N[C@@H](CC(C)C)C(=O)NCC(=O)N[C@@H](Cc1ccccc1)C(N)=O (Ac-KK[Orn(CH(NH2)2)]YS[Orn(CH(NH2)2)]EFLLGF-NH2)
Kd (protein: EUKARYOTIC TRANSLATION INITIATION FACTOR 4E, PDB entry 4aza): 103 nM (active)

Cc1n[nH]c(C)c1CCCOc1cc(C(=O)O)ccc1F
Kd (protein: Transthyretin (V122I mutation), PDB entry 4hiq): 6.2 nM (active)

OCCOCCOCCOCCOCCOCCOCCOCCOCCOCCOCCOCCOCCOCCOCCOCCOCCOCCOCCOCCOCCOCCOCCOCCOCCO
Kd (protein: Prostaglandin-H2 D-isomerase L-PGDS C65A mutant, PDB entry 4oru): 210000 nM (active)
Kd (protein: Prostaglandin-H2 D-isomerase L-PGDS C65A-K59A double mutant, PDB entry 4orx): 297000 nM (active)
Kd (protein: Prostaglandin-H2 D-isomerase L-PGDS C65A-K59A double mutant, PDB entry 4ory): 297000 nM (active)

OC[C@@H]1O[C@@H](O[C@@H]2[C@@H](O)[C@H](O[C@@H]3CO[C@@H](O)[C@H](O)[C@H]3O)OC[C@H]2O)[C@H](O)[C@H]1O
Kd (protein: SUGAR TRANSPORTER SOLUTE-BINDING PROTEIN, PDB entry 4c1u): 81 nM (active)

OC[C@@H]1O[C@@H](O[C@H]2[C@H](O[C@@H]3CO[C@@H](O[C@@H]4CO[C@@H](O)[C@H](O)[C@H]4O)[C@H](O)[C@H]3O)OC[C@@H](O)[C@@H]2O)[C@H](O)[C@H]1O
Kd (protein: SUGAR TRANSPORTER SOLUTE-BINDING PROTEIN, PDB entry 4c1t): 70.8 nM (active)

Nc1[nH]c(=S)nc2nc[nH]c12
Kd (protein: 6-hydroxymethyl-7,8-dihydropterin pyrophosphokinase, PDB entry 4m5n): 7500 nM (active)

C[C@H](NC(=O)[C@@H]1CCCN1)C(=O)N[C@@H](CCCNC(N)N)C(=O)N1CCC[C@H]1C(=O)N1CCC[C@H]1C(=O)N[C@@H](CCCCN)C(=O)N1CCC[C@H]1C(=O)N[C@@H](CCCNC(N)N)C(=O)N1CCC[C@H]1C(=O)N[C@@H](CCCNC(N)N)C(=O)N[C@@H](CCCNC(N)N)C(=O)O (H-PA[Orn(CH(NH2)2)]PPKP[Orn(CH(NH2)2)]P[Orn(CH(NH2)2)][Orn(CH(NH2)2)]-OH)
Kd (protein: SH3-domain of CIN85, PDB entry 2bz8): 2500 nM (active)

CC(C)C[C@H](NC(=O)[C@@H]1CCC(=O)N1)C(=O)N[C@@H](Cc1ccc(O)cc1)C(=O)N[C@@H](CCC(=O)O)C(=O)N[C@H](C=O)CC(N)=O (tested in a mixture with another compound) ([pGlu]LYEN-aldehyde)
Kd (protein: Sortilin, PDB entry 4po7): 85 nM (active)

H-PDYFL-OH
Kd (protein: Serine/threonine-protein phosphatase 2A activator PTPA, PDB entry 4ny3): 49500 nM (active)

CC(C)C[C@H](NC(=O)[C@H](CC(N)=O)NC(=O)[C@H](CC(C)C)NC(=O)[C@@H](NC(=O)[C@@H](NC(=O)[C@@H]1CCCN1C(=O)[C@H](CCCNC(N)N)NC(=O)[C@H](CCCCN)NC(=O)[C@@H]1CCCN1)[C@@H](C)O)[C@@H](C)O)C(=O)N[C@@H](Cc1ccccc1)C(=O)O (HELM PEPTIDE1{P.K.[NC(N)NCCC[C@H](N[*:1])C(=O)[*:2]].P.T.T.L.N.L.F}$$$$V2.0)
Kd (protein: Mitogen-activated protein kinase 8 isoform 4, PDB entry 1ukh): 420 nM (active)

CC(C)C[C@H](NC(=O)[C@H](CCCCN)NC(=O)[C@H](CCCCN)NC(=O)[C@H](CC(C)C)NC(=O)[C@@H]1CCCN1C(=O)[C@H](CCCCN)NC(=O)[C@@H]1CCCN1)C(=O)N[C@@H](CCCNC(N)N)C(=O)N[C@@H](Cc1ccccc1)C(=O)N[C@@H](CC(=O)O)C(=O)O (H-PKPLKKL[Orn(CH(NH2)2)]FD-OH)
Kd (protein: phospho-CDK2/cyclin A, PDB entry 1h25): 1800 nM (active)

CC(C)C[C@H](NC(=O)[C@@H](NC(=O)[C@@H](N)CO)C(C)C)C(=O)NCC(=O)N[C@@H](CCCCN)C(=O)N[C@@H](CCCNC(N)N)C(=O)N[C@@H](CCCCN)C(=O)N[C@@H](CCCNC(N)N)C(=O)N[C@@H](Cc1cnc[nH]1)C(=O)O (H-SVLGK[Orn(CH(NH2)2)]K[Orn(CH(NH2)2)]H-OH)
Kd (protein: IMPORTIN SUBUNIT ALPHA-1A, PDB entry 2yns): 25 nM (active)

CC(C)C[C@H](N)C(=O)NCC(=O)N[C@@H](CCCCN)C(=O)N[C@@H](CCCNC(N)N)C(=O)N[C@@H](CCCCN)C(=O)N[C@@H](Cc1ccc(O)cc1)C(=O)O (H-LGK[Orn(CH(NH2)2)]KY-OH)
Kd (protein: IMPORTIN SUBUNIT ALPHA-2, PDB entry 4ba3): 2900 nM (active)

CC(C)C[C@H](NC(=O)[C@@H](NC(=O)[C@@H](N)[C@@H](C)O)C(C)C)C(=O)NCC(=O)N[C@@H](CCCCN)C(=O)N[C@@H](CCCNC(N)N)C(=O)N[C@@H](CCCCN)C(=O)O (H-TVLGK[Orn(CH(NH2)2)]K-OH)
Kd (protein: IMPORTIN SUBUNIT ALPHA-1A, PDB entry 4b8p): 140 nM (active)

CSCC[C@H](NC(=O)[C@H](Cc1cnc[nH]1)NC(=O)[C@H](CCC(N)=O)NC(=O)[C@H](CCCNC(N)N)NC(=O)[C@H](CCC(=O)O)NC(=O)[C@H](Cc1ccccc1)NC(=O)[C@H](CCCCN)NC(=O)[C@H](C)NC(=O)[C@H](C)NC(=O)[C@H](C)NC(=O)[C@@H](NC(=O)[C@H](CCC(=O)O)NC(=O)[C@@H](N)CCCCN)[C@@H](C)O)C(=O)N[C@@H](CC(=O)O)C(=O)N[C@@H](CO)C(N)=O (H-KETAAAKFE[Orn(CH(NH2)2)]QHMDS-NH2)
Kd (protein: Ribonuclease S(RNase S), PDB entry 1j7z): 20 nM (active)
Kd (protein: Ribonuclease S(RNase S), PDB entry 1j80): 300 nM (active)
Kd (protein: Ribonuclease S(RNase S), PDB entry 1j81): 80 nM (active)
